Measured values taken from PubChem BioAssay AID1159580 (chemical genetic matrix, 2015).
Among all 5,500 compounds or so, about 2,000 (36%) were called active. About 18% were inconclusive and are not listed. The list shows a part of the results. Unmarked numbers belong to inactive results. Rule as the data show it: active = normalized growth mostly below about 0.91 (no sharp cut-off); inconclusive = no clear call, values can overlap the other calls; inactive = mostly above about 0.92.

Assay: chemical genetic growth profiling, strain panel (AID 1159580);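 also: tested at 20 µM; growth read once vehicle control cultures reached saturation at 30 °C; 1 = growth at the plate median or of vehicle wells; lower values mean less growth of the strain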
Conditions: growth OD

CC/C(=C(/CC)c1ccc(O)cc1)c1ccc(O)cc1
normalized growth (S. cerevisiae deletion strains, locus YKL009W, strain mrt4, hits give low values): 0.916
normalized growth (S. cerevisiae deletion strains, locus YKL068W, hits give low values): 1.01
normalized growth (S. cerevisiae deletion strains, locus YKL085W, strain MDH1 (second series), hits give low values): 0.973
normalized growth (S. cerevisiae deletion strains, locus YKL085W, strain MDH1, hits give low values): 0.973
normalized growth (S. cerevisiae deletion strains, locus YKL160W, strain elf1, hits give low values): 0.955
normalized growth (S. cerevisiae deletion strains, locus YKL190W, strain CNB1, hits give low values): 1
normalized growth (S. cerevisiae deletion strains, locus YKR001C, strain vps1, hits give low values): 0.987
normalized growth (S. cerevisiae deletion strains, locus YKR026C, strain gcn3, hits give low values): 1.02
normalized growth (S. cerevisiae deletion strains, locus YKR091W, strain srl3, hits give low values): 1.01
normalized growth (S. cerevisiae deletion strains, locus YLL001W, strain dnm1, hits give low values): 1
normalized growth (S. cerevisiae deletion strains, locus YLL026W, hits give low values): 1
normalized growth (S. cerevisiae deletion strains, locus YLL041C, strain sdh2, hits give low values): 1.02
normalized growth (S. cerevisiae deletion strains, locus YLR027C, strain aat2, hits give low values): 1.01
normalized growth (S. cerevisiae deletion strains, locus YLR039C, strain RIC1, hits give low values): 0.481 (active)
normalized growth (S. cerevisiae deletion strains, locus YLR058C, strain SHM2, hits give low values): 0.943
normalized growth (S. cerevisiae deletion strains, locus YLR102C, strain apc9, hits give low values): 1.01
normalized growth (S. cerevisiae deletion strains, locus YLR113W, strain HOG1, hits give low values): 0.963
normalized growth (S. cerevisiae deletion strains, locus YLR221C, strain rsa3, hits give low values): 0.956
normalized growth (S. cerevisiae deletion strains, locus YLR258W, strain gsy2, hits give low values): 0.963
normalized growth (S. cerevisiae deletion strains, locus YLR262C, strain YPT6 (second series), hits give low values): 0.485 (active)
normalized growth (S. cerevisiae deletion strains, locus YLR262C, strain YPT6, hits give low values): 0.439 (active)
normalized growth (S. cerevisiae deletion strains, locus YLR268W, strain sec22, hits give low values): 0.945
normalized growth (S. cerevisiae deletion strains, locus YLR320W, strain mms22, hits give low values): 0.84 (active)
normalized growth (S. cerevisiae deletion strains, locus YLR330W, strain CHS5, hits give low values): 0.981
normalized growth (S. cerevisiae deletion strains, locus YLR342W, strain FKS1 (second series), hits give low values): 0.89
normalized growth (S. cerevisiae deletion strains, locus YLR342W, strain FKS1, hits give low values): 1.01
normalized growth (S. cerevisiae deletion strains, locus YLR357W, strain rsc2, hits give low values): 1.14
normalized growth (S. cerevisiae deletion strains, locus YLR370C, strain arc18, hits give low values): 1.01
normalized growth (S. cerevisiae deletion strains, locus YLR371W, strain rom2, hits give low values): 1.02
normalized growth (S. cerevisiae deletion strains, locus YLR384C, strain iki3, hits give low values): 1.02
normalized growth (S. cerevisiae deletion strains, locus YLR418C, strain cdc73, hits give low values): 0.956
normalized growth (S. cerevisiae deletion strains, locus YML016C, strain PPZ1, hits give low values): 1.01
normalized growth (S. cerevisiae deletion strains, locus YML032C, strain rad52, hits give low values): 0.914
normalized growth (S. cerevisiae deletion strains, locus YML120C, strain ndi1, hits give low values): 1.01
normalized growth (S. cerevisiae deletion strains, locus YML124C, strain tub3, hits give low values): 1.01
normalized growth (S. cerevisiae deletion strains, locus YMR058W, strain fet3, hits give low values): 0.974
normalized growth (S. cerevisiae deletion strains, locus YMR078C, strain ctf18, hits give low values): 1
normalized growth (S. cerevisiae deletion strains, locus YMR125W, strain sto1, hits give low values): 1.09
normalized growth (S. cerevisiae deletion strains, locus YMR129W, hits give low values): 1.02
normalized growth (S. cerevisiae deletion strains, locus YMR205C, strain PFK2, hits give low values): 0.943
normalized growth (S. cerevisiae deletion strains, locus YMR223W, strain ubp8, hits give low values): 0.942
normalized growth (S. cerevisiae deletion strains, locus YMR231W, strain pep5, hits give low values): 1.03
normalized growth (S. cerevisiae deletion strains, locus YMR307W, strain GAS1, hits give low values): 0.569 (active)
normalized growth (S. cerevisiae deletion strains, locus YNL067W, strain RPL9B, hits give low values): 0.933
normalized growth (S. cerevisiae deletion strains, locus YNL071W, strain lat1, hits give low values): 0.913 (active)
normalized growth (S. cerevisiae deletion strains, locus YNL153C, strain GIM3, hits give low values): 0.918
normalized growth (S. cerevisiae deletion strains, locus YNL183C, strain NPR1, hits give low values): 0.921
normalized growth (S. cerevisiae deletion strains, locus YNL209W, strain ssb2, hits give low values): 0.981
normalized growth (S. cerevisiae deletion strains, locus YNL233W, strain BNI4, hits give low values): 0.896
normalized growth (S. cerevisiae deletion strains, locus YNL248C, strain rpa49, hits give low values): 1.02
normalized growth (S. cerevisiae deletion strains, locus YNL250W, strain rad50, hits give low values): 1
normalized growth (S. cerevisiae deletion strains, locus YNL271C, strain bni1, hits give low values): 1
normalized growth (S. cerevisiae deletion strains, locus YNL298W, strain CLA4, hits give low values): 0.914
normalized growth (S. cerevisiae deletion strains, locus YNL307C, strain MCK1, hits give low values): 0.995
normalized growth (S. cerevisiae deletion strains, locus YNL322C, strain KRE1 (second series), hits give low values): 1.03
normalized growth (S. cerevisiae deletion strains, locus YNL322C, strain KRE1, hits give low values): 0.992
normalized growth (S. cerevisiae deletion strains, locus YNR049C, strain mso1, hits give low values): 1.01
normalized growth (S. cerevisiae deletion strains, locus YNR052C, strain pop2, hits give low values): 0.99
normalized growth (S. cerevisiae deletion strains, locus YOL006C, strain TOP1, hits give low values): 0.73
normalized growth (S. cerevisiae deletion strains, locus YOL012C, strain htz1): 1.4
normalized growth (S. cerevisiae deletion strains, locus YOL147C, strain pex11, hits give low values): 1.02
normalized growth (S. cerevisiae deletion strains, locus YOR001W, strain rrp6, hits give low values): 0.997
normalized growth (S. cerevisiae deletion strains, locus YOR061W, strain CKA2, hits give low values): 0.976
normalized growth (S. cerevisiae deletion strains, locus YOR069W, strain VPS5, hits give low values): 1
normalized growth (S. cerevisiae deletion strains, locus YOR070C, strain gyp1, hits give low values): 0.945
normalized growth (S. cerevisiae deletion strains, locus YOR080W, strain dia2, hits give low values): 1.02
normalized growth (S. cerevisiae deletion strains, locus YOR083W, strain WHI5, hits give low values): 0.948
normalized growth (S. cerevisiae deletion strains, locus YOR106W, strain vam3, hits give low values): 0.951
normalized growth (S. cerevisiae deletion strains, locus YOR136W, strain idh2, hits give low values): 1.01
normalized growth (S. cerevisiae deletion strains, locus YOR144C, strain elg1, hits give low values): 1.01
normalized growth (S. cerevisiae deletion strains, locus YOR184W, strain ser1, hits give low values): 0.812 (active)
normalized growth (S. cerevisiae deletion strains, locus YOR231W, strain MKK1, hits give low values): 0.976
normalized growth (S. cerevisiae deletion strains, locus YOR265W, strain rbl2, hits give low values): 0.999
normalized growth (S. cerevisiae deletion strains, locus YOR270C, strain vph1, hits give low values): 0.728 (active)
normalized growth (S. cerevisiae deletion strains, locus YOR290C, strain snf2, hits give low values): 0.961
normalized growth (S. cerevisiae deletion strains, locus YOR316C, strain cot1, hits give low values): 1
normalized growth (S. cerevisiae deletion strains, locus YPL051W, strain arl3, hits give low values): 0.919
normalized growth (S. cerevisiae deletion strains, locus YPL055C, strain LGE1, hits give low values): 0.811
normalized growth (S. cerevisiae deletion strains, locus YPL078C, strain atp4, hits give low values): 0.953
normalized growth (S. cerevisiae deletion strains, locus YPL106C, strain sse1, hits give low values): 1.12
normalized growth (S. cerevisiae deletion strains, locus YPL240C, strain hsp82, hits give low values): 1.01
normalized growth (S. cerevisiae deletion strains, locus YPL256C, strain CLN2, hits give low values): 0.977
normalized growth (S. cerevisiae deletion strains, locus YPR119W, strain clb2, hits give low values): 1
normalized growth (S. cerevisiae deletion strains, locus YPR141C, strain kar3, hits give low values): 1.03
normalized growth (S. cerevisiae deletion strains, locus YPR163C, strain tif3, hits give low values): 1.02
normalized growth (S. cerevisiae deletion strains, locus YPR167C, strain met16, hits give low values): 1
normalized growth (S. cerevisiae deletion strains, strain wtn01, hits give low values): 0.971
normalized growth (S. cerevisiae strains, strain wild type, hits give low values): 0.948
